FLuc counter = counter-screen for miR-21 project: firefly luciferase inhibitors or activators; purified FLuc, Km substrates, luminescence inhibition; AID 588342; P08659; Potency, µM (titrated, usually from 57.5 µM), without a hit: top-dose activity change, negative = inhibition, actives largely listed as inhibitors; actives 6.9% (n = 360,000);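 further: plate controls were vehicle for no effect and reference inhibitor for full effect; nearly all actives have a fitted effect of over 55% in size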
Target sequence (P08659 whole entry, looked up): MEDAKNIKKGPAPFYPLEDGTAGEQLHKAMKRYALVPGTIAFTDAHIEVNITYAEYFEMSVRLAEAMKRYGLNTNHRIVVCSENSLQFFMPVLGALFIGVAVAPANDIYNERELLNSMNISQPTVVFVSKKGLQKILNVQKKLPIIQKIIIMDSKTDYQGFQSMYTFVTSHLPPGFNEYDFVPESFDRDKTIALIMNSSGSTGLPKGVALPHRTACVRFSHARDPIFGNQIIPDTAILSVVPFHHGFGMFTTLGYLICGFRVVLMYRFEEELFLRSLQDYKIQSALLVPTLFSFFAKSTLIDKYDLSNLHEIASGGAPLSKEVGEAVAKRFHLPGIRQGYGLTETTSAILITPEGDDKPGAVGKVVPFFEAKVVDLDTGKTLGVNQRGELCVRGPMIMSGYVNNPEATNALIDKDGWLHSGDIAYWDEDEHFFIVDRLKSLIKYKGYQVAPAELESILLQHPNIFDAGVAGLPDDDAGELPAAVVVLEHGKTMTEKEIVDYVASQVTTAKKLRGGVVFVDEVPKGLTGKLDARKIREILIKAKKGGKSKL
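Biochemical qHTS of compounds, final roughly 60 µM downward over six points, against 10 nM purified firefly luciferase using Km concentrations of substrates (10 uM D-luciferin, 10 uM ATP) in Tris acetate pH 7.5 buffer; luminescence output.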
SMN2 splice up = SMN2 splice variant enhancement | HEK293 SMN2-luciferase splicing reporter, luminescence, 30-36 h | Potency, µM (series often up to 46.1 µM), for inactives: at the highest dose activity change, positive = activation, hits mostly activators | AID 1458 | actives 2.8% (n = 210,000); further: % of control where 0% means no effect; nearly all actives have a fitted effect of over 55% in size
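qHTS luciferase splicing reporter: luminescence rises when SMN2 exon 7 is included in transfected HEK293 cells. Compound exposure lasted 30-36 h at 37C, with 4.5 mM final sodium butyrate as control, followed by a ONE-Glo read.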
Rab9 prom act = Rab9 promoter activation | Huh7 Rab9 promoter-luciferase reporter, luminescence, 24 h | Potency, µM (highest dose often 9.22 µM), without a hit: top-dose activation, negative = inhibition, most hits filed as activators | actives 2.8% (n = 320,000); further: % of control where 0% means no effect; nearly all actives have a fitted effect of over 60% in size
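Cells were plated at 1500 per well in reduced-serum medium with 10% FBS and left 2 h. Compound in DMSO was then added for 24 h at 37 °C. Reporter signal was read by luminescence after 10 min with luciferase detection reagent.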
NPC1 prom act = activators of NPC1 promoter; Huh7 NPC1 promoter luciferase reporter, 24 h; Potency, µM (titrated, usually from 9.22 µM), inactives show top-dose activation, usual class: activators; actives 2.4% (n = 320,000); AID 485313; further: % of control where 0% means no effect; nearly all actives have a fitted effect of over 60% in size
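Readout is luciferase luminescence, reflecting NPC1 promoter activation in stably transfected Huh7 cells after 24 h compound exposure at 37 °C in reduced-serum medium with 10% FBS.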
ELG1 genotox = genotoxicity induction in ELG1-luciferase HEK293T cells. actives 1.3% (n = 330,000). Potency, µM (doses to about 46 µM), inactives show top-dose activity change, positive = activation, hits mostly activators. AID 504466. HEK293T ELG1-luciferase reporter, luminescence, 16 h; further: % of control where 0% means no effect; nearly all actives have a fitted effect of over 60% in size
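HEK293T cells expressing luciferase-tagged ELG1 were exposed to compound or DMSO vehicle for 16 hr at 37 °C and 5% CO2. Luciferase activity was then measured with ONE-Glo after 30 min at room temperature.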
* marks the source's active call; other numbers are inactive results; ? = inconclusive; nt = no result shown; [ ] = another dose, or the depositor's remark. Compounds with a hit are over-represented: about 7.5% of the library has one in this group of screens. The call rests on the fitted dose curve; in most records, active means well fitted curve in the direction sought with a large enough effect; inconclusive means small, poorly fitted or top-dose-only effect, or another doubt; inactive means no such curve, though single readings can be large; an effect the other way counts as inactive or inconclusive. Potency means the concentration at half of the fitted maximal effect.

SMILES | FLuc counter | SMN2 splice up | Rab9 prom act | NPC1 prom act | ELG1 genotox
Cc1ccc(Cl)cc1N1CCN(C(=O)c2cnn(C)c2C2CCN(C(=O)OC(C)(C)C)CC2)CC1 | 3.8% | nt | nt | nt | nt
O=C(OCC1CC(c2ccccc2)=NO1)c1ccc(Br)cc1 (configuration not stated) | 6.2% | ? | 2.0% | -0.5% | -0.5%
Oc1c(C=Nc2cccc3cccnc23)sc2ccccc12 | 0.379µM* | -6.1% | -19.8% | -4.0% | 3.26µM*
Cc1noc(C)c1C(=O)OCC(=O)NCc1ccc(Cl)cc1 | -9.0% | nt | -2.3% | -1.0% | 3.3%
O=[N+]([O-])c1ccc(O)c(/C=N/Nc2nc3ccccc3[nH]2)c1 | ? | -99.8% | -37.6% | -34.8% | 18.4µM*
COc1cc2c(cc1NC(=O)CSCC(=O)O)oc1ccccc12 | 21.3µM* | 8.6% | -0.8% | 11.9% | -1.1%
Cc1cc(C)c(S(=O)(=O)NCC(c2ccc(N(C)C)cc2)N2CCc3ccccc32)c(C)c1 (configuration not stated) | -1.1% | nt | nt | nt | nt
CC(C)Oc1ccc(C2c3c(oc4ccccc4c3=O)C(=O)N2CCCN2CCOCC2)cc1 (configuration not stated) | 1.0% | nt | 13.9% | 4.0% | 20.6µM*
Cc1nnsc1C(=O)NC1CCCCC1 | 1.8% | 8.2% | -2.7% | 2.1% | 0.6%
CCOc1ccccc1NC(=O)CSc1nnc(N)s1 | -7.7% | 2.8% | nt | nt | nt
CC(=O)c1ccc(NC(=O)c2cc(-c3ccc(Cl)c(Cl)c3)on2)cc1 | 4.5% | 5.6% | nt | nt | nt
CC(=O)c1sc2nc(-c3cccs3)ccc2c1N | 7.57µM* | ? | 3.55µM* | 18.4% | 11.6µM*
COc1ccc(C2C(C(=O)c3cccs3)=C(O)C(=O)N2Cc2cccnc2)cc1OC (configuration not stated) | 19µM* | nt | ? | ? | ?
COc1ccc(Nc2nc(N)c3ccccc3n2)c(OC)c1 | 7.57µM* | nt | 4.47µM* | 3.55µM* | ?
COc1ccccc1C(=O)NCCC(=O)NCCc1ccccc1 | 4.1% | nt | -4.1% | -0.5% | 14.0%
O=C(c1ccc2c(c1)CCN2S(=O)(=O)c1ccc(Cl)cc1)N1CCN(c2ccccc2)CC1 | -7.4% | -8.9% | nt | nt | nt
CC1=NN(C(N)=S)C(=O)C1N=Nc1ccc([N+](=O)[O-])cc1 (configuration not stated) | 3.38µM* | nt | ? | ? | ?
N/C(=N\O)c1cn([C@@H]2O[C@@H](CO)[C@H](O)[C@@H]2O)c2ncnc(NO)c12 | nt | 0.1%[9.22 µM] | nt | nt | nt
CCCNc1c(F)c(F)c2c(C)c3ccccc3nc2c1F | 6.01µM* | 12.6% | ? | ? | ?
CC1(C)CC(=O)C(N=Nc2ccc(Cl)cc2)=C(O)C1 | 4.78µM* | 14.1µM* | 4.6% | -5.6% | ?
CCCc1cc(=O)[nH]c(Nc2cc(Cl)cc(Cl)c2)n1 | -3.1% | -5.0% | nt | nt | nt
Cc1nc2sc(-c3ccccc3)cc2c(=O)n1N | 0.675µM* | nt | ? | 0.1µM* | ?
c1ccc(Nc2nc(-c3ccccn3)cs2)cc1 | 3.79µM* | 12.6µM* | nt | nt | nt
O=C(O)c1cc(NC(=O)c2ccc([N+](=O)[O-])cc2)cc(NC(=O)c2ccc([N+](=O)[O-])cc2)c1 | -9.2% | nt | -2.0% | -8.4% | -0.3%
COc1cccc(-n2ccn(CC(=O)Nc3ccccc3F)c(=O)c2=O)c1 | 5.6% | nt | nt | nt | nt
SMILES | FLuc counter | SMN2 splice up | Rab9 prom act | NPC1 prom act | ELG1 genotox
CC(C)c1cccc2nc3c(c([Si](C)(C)C)c12)Cn1c-3cccc1=O | nt | 19.3% | nt | nt | nt
CCCCCCOc1ccc(/C=N/NC(=O)C2CC2)cc1 | -3.4% | nt | 4.1% | -0.5% | 4.5%
CC(C)c1ccc(N(CC(=O)NC2CCCC2)C(=O)CCC(=O)Nc2ccccn2)cc1 | -1.1% | nt | 0.0% | 1.4% | -1.0%
COc1cc(C(=O)N(C)CCOc2ccc(C)cc2)ccc1OC1CCN(C(C)=O)CC1 | 1.7% | nt | 2.6% | 1.1% | -8.4%
CCOc1ccc(/C=C2/C(=O)N(c3ccc(OC)cc3)C(=S)N2CC(=O)OC)cc1OCC | 6.01µM* | 12.6µM* | ? | ? | ?
Cc1cc(/C=c2\sc3nc4ccccc4n3c2=O)c(C)n1-c1ccc(C(=O)O)cc1 | 15.1µM* | -22.4% | 16.4% | ? | 4.7%
Cc1ccc(NC(=O)Nc2ccc3c(c2)nc(C)n3C)cc1C | 2.69µM* | nt | 0.631µM* | 1.26µM* | ?
CCOc1ccc(-c2cn3ccccc3n2)cc1 | 0.536µM* | 0.891µM* | ? | ? | ?
CCCCN(C)C(=O)c1cc2cc3ccc(OC)cc3nc2o1 | 3.79µM* | nt | 3.55µM* | 3.98µM* | ?

Bioassay records deposited in PubChem by National Center for Advancing Translational Sciences (NCATS).
